These results are taken from PubChem BioAssay (EPA / NIEHS).

Inconclusive results are not listed. Active and inactive are the calls of the source. How the source made its calls: active means hit-call score of the fitted dose curve at least 0.9, where 1 is the maximum; inconclusive means response in the unintended direction; inactive means score below 0.9.

Assay [1] has as its target Metabotropic glutamate receptor 1 (Rattus norvegicus) (UniProt P23385). In words: NVS_GPCR_rmMGluR1: NovaScreen (NVS) G Protein-Coupled Receptor Assay for rat Glutamate Metabotropic Receptor 1 (MGluR1) (AID 2283305). The gist of the method: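 Rat cerebellum membrane preparation, radioligand displacement binding read by filter-based scintillation counting 1 hour after dosing. Initial duplicate single-point screen at 25 uM, then concentration-response up to 50 uM; loss of signal versus DMSO baseline scored.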

The target of a further assay is Adra2b (gene 24174) (UniProt P19328). In words: NVS_GPCR_rmAdra2B: NovaScreen (NVS) G Protein-Coupled Receptor Assay for hybird cells Adrenergic, Alpha 2B Receptor (Adra2B) (AID 2283306). The gist of the method:
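Radioligand filter-binding assay on membrane proteins from neuroglioma/blastoma hybrid cells (rodent), 1 h after dosing; scintillation counting, loss of signal vs DMSO. Primary screen in duplicate at 25 uM, actives then run in concentration series.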

In assay [2] the target is rat Somatostatin Receptor (SST), Sstr1 (gene 25033) (UniProt P28646). In words: NVS_GPCR_rSST: NovaScreen (NVS) G Protein-Coupled Receptor Assay for rat Somatostatin Receptor (SST) (AID 2283314). The gist of the method: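 Rat forebrain membranes; radioligand displacement read by filter-based scintillation counting 1 h after dosing. Primary screen in duplicate at 25 uM. Actives (e.g., 30% inhibition) were rerun as concentration-response to 50 uM max and fitted against DMSO.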

In assay [3] the target is rat Opioid Receptor, Non-selective Binding, Oprm1 (gene 25601) (UniProt P33535). As to the kind of experiment: NVS_GPCR_rOpiate_NonSelective: NovaScreen (NVS) G Protein-Coupled Receptor Assay for rat Opioid Receptor, Non-selective Binding (AID 2283318). The gist of the method:
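Rat forebrain membranes, cell-free radioligand binding with filter-based scintillation counting, read 1.5 h after dosing. Primary screen in duplicate at 25 uM; actives retested in concentration series. Loss of signal versus DMSO baseline scored.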

The target in assay [4] is rat Serotonin, 5-Hydroxytryptamine Receptor (5HT), Non-Selective Binding, Htr1a (gene 24473) (UniProt P19327). In words: NVS_GPCR_r5HT_NonSelective: NovaScreen (NVS) G Protein-Coupled Receptor Assay for rat Serotonin, 5-Hydroxytryptamine Receptor (5HT), Non-Selective Binding (AID 2283295). The method in brief:
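Radioligand displacement on rat cortical membranes, 1 h incubation, filter-based scintillation counting. Primary duplicates at 25 uM, actives retested in concentration series; loss of signal fitted against DMSO as baseline.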

Assay [5] has as its target rat Adrenergic, Alpha 1A Receptor (Adra1A), Adra1a (gene 29412) (UniProt P43140). In words: NVS_GPCR_rAdra1A: NovaScreen (NVS) G Protein-Coupled Receptor Assay for rat Adrenergic, Alpha 1A Receptor (Adra1A) (AID 2283296). The method in brief: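 Rat cortical membranes pretreated with chlorethyl clonidine; competitive radioligand displacement, 1 h. Filter-based scintillation counting. Primary screen in duplicate at 25 uM, actives followed in concentration series.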

The test system of assay [6] is rat Adrenergic, Alpha 1B Receptor (Adra1B), gene 24173. In words: NVS_GPCR_rAdra1B: NovaScreen (NVS) G Protein-Coupled Receptor Assay for rat Adrenergic, Alpha 1B Receptor (Adra1B) (AID 2283297). The method in brief:
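Rat liver membranes, radioligand displacement with filter-based scintillation detection, 1 h incubation. Primary screen in duplicate at 25 uM; actives retested in concentration series; activity relative to DMSO.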

Assay [7] addresses rat Adrenergic Receptor, Beta (Adrb), Non-selective Binding, Adrb1 (gene 24925) (UniProt P18090). In words: NVS_GPCR_rAdrb_NonSelective: NovaScreen (NVS) G Protein-Coupled Receptor Assay for rat Adrenergic Receptor, Beta (Adrb), Non-selective Binding (AID 2283298). The method in brief:
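Non-selective beta-adrenergic radioligand binding in rat cortical membranes, 1 h incubation, filter-based scintillation read-out. Primary screen 25 uM in duplicate; hits retested in concentration-response up to 50 uM, DMSO baseline.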

Assay [8] addresses rat Neurokinin-1 Receptor (NK1), Tacr1 (gene 24807) (UniProt P14600). In words: NVS_GPCR_rNK1: NovaScreen (NVS) G Protein-Coupled Receptor Assay for rat Neurokinin-1 Receptor (NK1) (AID 2283309). The gist of the method: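 Rat submaxillary gland membranes; radioligand displacement read by filter-based scintillation counting after 1 h. Primary screen in duplicate at 25 uM; actives retested in concentration series; loss of binding fitted versus DMSO.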

Assay [9] concerns the target rat Neurokinin-3 Receptor (NK3), Tacr3 (gene 24808) (UniProt P16177). As to the kind of experiment: NVS_GPCR_rNK3: NovaScreen (NVS) G Protein-Coupled Receptor Assay for rat Neurokinin-3 Receptor (NK3) (AID 2283310). The gist of the method:
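Rat cortical membranes; radioligand binding with filtration and scintillation counting, 2 h after dosing. Primary screen in duplicate at 25 uM, then concentration-response up to 50 uM; loss of binding signal relative to DMSO.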

The target in assay [10] is rat Opioid Receptor, Non-selective Sodium (Na+) Binding, Oprm1 (gene 25601) (UniProt P33535). As to the kind of experiment: NVS_GPCR_rOpiate_NonSelectiveNa: NovaScreen (NVS) G Protein-Coupled Receptor Assay for rat Opioid Receptor, Non-selective Sodium (Na+) Binding (AID 2283311). The gist of the method: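 Rat forebrain membranes, radioligand displacement with filter scintillation counting, 1.5 h incubation. Screened in duplicate at 25 µM; hits then run in concentration-response up to 50 µM; loss of binding fitted versus DMSO.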

The target of assay [11] is rat Neonicotinoid receptor (NNR), Chrna7 (gene 25302) (UniProt Q05941). In words: NVS_LGIC_rNNR_BungSens: NovaScreen (NVS) Ligand-Gated Ion Channel Assay for rat Neonicotinoid receptor (NNR) (AID 2283315). The method in brief: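 Radioligand displacement binding on rat cortical membranes, 2.5 h incubation, filtration and scintillation counting. Loss of specific binding fitted relative to DMSO.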

In assay [12] the target is rat Vasopressin 1 Receptor (V1), Avpr1a (gene 25107) (UniProt P30560). As to the kind of experiment: NVS_GPCR_rV1: NovaScreen (NVS) G Protein-Coupled Receptor Assay for rat Vasopressin 1 Receptor (V1) (AID 2283316). The method in brief:
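Radioligand binding on rat liver membranes, 1.5 h incubation, filter-based scintillation counting. Single 25 uM screen in duplicate; chemicals meeting threshold (e.g. 30% inhibition) run in concentration-response up to 50 uM.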

The subject of the next assay is NCBI gene 24521. As to the kind of experiment: NVS_IC_rKATPCh: NovaScreen (NVS) Ion Channel Assay for rat Potassium Channel, ATP-Sensitive (KATPCh) (AID 2283319). The method in brief:
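Rat cortical membranes; radioligand binding at ATP-sensitive K channel site, filter-based scintillation counting 2 h after dosing. Single-point duplicate screen at 25 uM, hits rerun in concentration-response up to 50 uM; loss of signal versus DMSO.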

Assay [13] can be described thus: NVS_IC_rCaDHPRCh_L: NovaScreen (NVS) Ion Channel Assay for rat Calcium Channel, Type L, Dihydropyridine Site (CaDHPRCh_L) (AID 2283320). The gist of the method: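 Radioligand binding to dihydropyridine site on rat cortical membranes, filter-based scintillation counting, 1 h after dosing. Screened in duplicate at 25 uM; actives rerun in concentration-response up to 50 uM. Loss of signal versus DMSO baseline.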

In assay [14] the target is Sodium channel protein type 1 subunit alpha (Rattus norvegicus) (UniProt P04774). As to the kind of experiment: NVS_IC_rNaCh_site2: NovaScreen (NVS) Ion Channel Assay for rat Sodium Channel, Site 2 (NaCh) (AID 2283322).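 Further: hit means loss of radioligand binding signal relative to DMSO so AC50 marks displacement.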 The gist of the method:
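Membranes: rat forebrain. Format: competitive radioligand displacement, filter separation, scintillation readout, 1 h exposure. Primary screen in duplicate at 25 uM; actives retested in concentration series.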

Sequence of rat Opioid Receptor, Non-selective Binding, Oprm1 (gene 25601) (P33535 whole entry, looked up): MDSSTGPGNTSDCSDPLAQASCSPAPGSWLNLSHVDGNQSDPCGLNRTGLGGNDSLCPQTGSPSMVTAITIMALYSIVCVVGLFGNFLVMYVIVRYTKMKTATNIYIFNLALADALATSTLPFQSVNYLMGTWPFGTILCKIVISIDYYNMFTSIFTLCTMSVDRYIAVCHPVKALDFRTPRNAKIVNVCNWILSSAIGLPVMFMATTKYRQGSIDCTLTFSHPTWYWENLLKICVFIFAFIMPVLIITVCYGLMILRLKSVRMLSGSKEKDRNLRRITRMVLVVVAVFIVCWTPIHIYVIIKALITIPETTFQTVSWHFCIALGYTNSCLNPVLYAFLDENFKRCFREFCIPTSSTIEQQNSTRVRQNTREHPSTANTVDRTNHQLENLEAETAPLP
Sequence of rat Opioid Receptor, Non-selective Sodium (Na+) Binding, Oprm1 (gene 25601) (P33535 whole entry, looked up): as above
Sequence of rat Neurokinin-1 Receptor (NK1), Tacr1 (gene 24807) (P14600 whole entry, looked up): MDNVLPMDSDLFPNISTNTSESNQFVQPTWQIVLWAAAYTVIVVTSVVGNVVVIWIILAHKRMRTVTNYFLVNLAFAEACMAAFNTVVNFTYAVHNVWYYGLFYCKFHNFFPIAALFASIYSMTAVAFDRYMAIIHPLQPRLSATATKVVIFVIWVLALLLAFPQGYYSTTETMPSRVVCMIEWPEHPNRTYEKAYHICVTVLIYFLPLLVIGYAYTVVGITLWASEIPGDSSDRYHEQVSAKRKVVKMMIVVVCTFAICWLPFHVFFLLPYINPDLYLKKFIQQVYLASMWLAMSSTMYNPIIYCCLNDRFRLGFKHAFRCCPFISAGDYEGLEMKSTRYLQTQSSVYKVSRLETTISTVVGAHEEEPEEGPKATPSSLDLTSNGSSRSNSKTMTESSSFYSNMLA
Sequence of rat Vasopressin 1 Receptor (V1), Avpr1a (gene 25107) (P30560 whole entry, looked up): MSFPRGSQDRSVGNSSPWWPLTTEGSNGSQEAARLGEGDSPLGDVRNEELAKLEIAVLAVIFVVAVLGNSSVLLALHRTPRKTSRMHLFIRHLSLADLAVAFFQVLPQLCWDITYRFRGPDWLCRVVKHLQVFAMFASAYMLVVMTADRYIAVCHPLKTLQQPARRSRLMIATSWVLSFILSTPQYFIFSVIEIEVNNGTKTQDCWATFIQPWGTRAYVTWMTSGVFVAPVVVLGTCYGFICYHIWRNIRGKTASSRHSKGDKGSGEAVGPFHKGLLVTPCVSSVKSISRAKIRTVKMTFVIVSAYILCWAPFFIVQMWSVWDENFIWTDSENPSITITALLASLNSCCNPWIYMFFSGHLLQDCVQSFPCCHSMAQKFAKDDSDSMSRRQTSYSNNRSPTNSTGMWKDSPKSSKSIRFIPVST
Sequence of Adra2b (gene 24174) (P19328 whole entry, looked up): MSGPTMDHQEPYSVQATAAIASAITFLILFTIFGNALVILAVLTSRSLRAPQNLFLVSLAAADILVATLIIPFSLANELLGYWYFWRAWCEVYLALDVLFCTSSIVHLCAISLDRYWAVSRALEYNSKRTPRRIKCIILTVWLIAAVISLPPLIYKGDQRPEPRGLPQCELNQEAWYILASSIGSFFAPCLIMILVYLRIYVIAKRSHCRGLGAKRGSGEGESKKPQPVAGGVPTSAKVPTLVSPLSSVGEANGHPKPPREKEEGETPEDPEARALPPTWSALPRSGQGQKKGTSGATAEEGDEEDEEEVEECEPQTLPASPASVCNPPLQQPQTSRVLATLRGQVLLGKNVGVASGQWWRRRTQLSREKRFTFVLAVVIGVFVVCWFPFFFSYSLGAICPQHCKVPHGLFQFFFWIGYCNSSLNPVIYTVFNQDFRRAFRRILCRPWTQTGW
Sequence of rat Somatostatin Receptor (SST), Sstr1 (gene 25033) (P28646 whole entry, looked up): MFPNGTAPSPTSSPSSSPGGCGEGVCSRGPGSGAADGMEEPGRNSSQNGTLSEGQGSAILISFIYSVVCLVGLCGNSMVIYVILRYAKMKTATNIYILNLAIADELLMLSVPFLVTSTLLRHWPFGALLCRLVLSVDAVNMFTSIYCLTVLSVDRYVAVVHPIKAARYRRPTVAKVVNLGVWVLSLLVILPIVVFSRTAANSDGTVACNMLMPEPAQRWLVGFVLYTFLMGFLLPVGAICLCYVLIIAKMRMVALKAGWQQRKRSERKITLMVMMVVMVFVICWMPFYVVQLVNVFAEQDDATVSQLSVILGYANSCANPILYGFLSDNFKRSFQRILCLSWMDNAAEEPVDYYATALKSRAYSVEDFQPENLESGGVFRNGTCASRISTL
Sequence of rat Adrenergic Receptor, Beta (Adrb), Non-selective Binding, Adrb1 (gene 24925) (P18090 whole entry, looked up): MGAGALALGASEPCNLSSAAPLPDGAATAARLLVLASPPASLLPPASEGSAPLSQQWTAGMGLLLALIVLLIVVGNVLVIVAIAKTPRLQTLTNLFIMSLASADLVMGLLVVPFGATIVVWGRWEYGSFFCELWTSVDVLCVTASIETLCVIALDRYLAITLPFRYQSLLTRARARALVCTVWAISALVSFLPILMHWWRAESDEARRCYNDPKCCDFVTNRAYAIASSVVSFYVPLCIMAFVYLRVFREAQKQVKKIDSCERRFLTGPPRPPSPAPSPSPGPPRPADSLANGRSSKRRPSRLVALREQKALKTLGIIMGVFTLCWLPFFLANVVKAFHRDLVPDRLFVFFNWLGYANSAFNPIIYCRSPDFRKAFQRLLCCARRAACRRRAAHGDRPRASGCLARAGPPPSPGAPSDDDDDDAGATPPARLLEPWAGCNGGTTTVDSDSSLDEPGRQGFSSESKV
Sequence of Metabotropic glutamate receptor 1 (Rattus norvegicus) (P23385 whole entry, looked up): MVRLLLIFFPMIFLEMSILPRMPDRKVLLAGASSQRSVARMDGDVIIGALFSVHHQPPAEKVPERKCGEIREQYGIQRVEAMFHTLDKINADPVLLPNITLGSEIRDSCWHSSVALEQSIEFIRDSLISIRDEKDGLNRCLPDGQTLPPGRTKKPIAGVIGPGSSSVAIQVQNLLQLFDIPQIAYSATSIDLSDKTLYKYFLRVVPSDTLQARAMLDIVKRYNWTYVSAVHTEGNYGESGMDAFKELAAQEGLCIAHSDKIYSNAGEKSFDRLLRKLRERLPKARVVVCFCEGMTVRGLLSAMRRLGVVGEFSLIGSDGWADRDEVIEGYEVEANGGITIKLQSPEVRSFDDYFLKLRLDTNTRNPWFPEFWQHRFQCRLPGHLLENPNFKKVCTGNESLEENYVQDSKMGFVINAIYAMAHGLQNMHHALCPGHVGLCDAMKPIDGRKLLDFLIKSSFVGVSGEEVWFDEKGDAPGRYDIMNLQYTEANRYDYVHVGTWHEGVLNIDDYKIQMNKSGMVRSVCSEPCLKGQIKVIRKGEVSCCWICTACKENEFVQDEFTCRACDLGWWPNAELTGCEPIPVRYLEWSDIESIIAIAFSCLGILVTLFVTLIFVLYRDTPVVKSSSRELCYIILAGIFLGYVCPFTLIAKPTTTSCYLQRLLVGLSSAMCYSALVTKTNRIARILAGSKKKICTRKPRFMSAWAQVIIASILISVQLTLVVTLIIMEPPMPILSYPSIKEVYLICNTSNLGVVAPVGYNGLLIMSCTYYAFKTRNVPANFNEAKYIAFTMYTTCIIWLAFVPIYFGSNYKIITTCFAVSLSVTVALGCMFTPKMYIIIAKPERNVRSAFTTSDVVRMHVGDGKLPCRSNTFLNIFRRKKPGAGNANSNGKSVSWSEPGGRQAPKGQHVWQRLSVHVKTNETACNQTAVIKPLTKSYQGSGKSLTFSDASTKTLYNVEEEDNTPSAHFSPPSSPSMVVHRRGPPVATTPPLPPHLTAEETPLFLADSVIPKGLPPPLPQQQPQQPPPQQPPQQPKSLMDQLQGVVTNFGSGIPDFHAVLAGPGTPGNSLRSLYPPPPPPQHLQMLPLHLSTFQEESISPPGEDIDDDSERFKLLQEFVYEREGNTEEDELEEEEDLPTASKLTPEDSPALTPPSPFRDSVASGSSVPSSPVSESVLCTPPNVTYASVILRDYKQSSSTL
Sequence of rat Neonicotinoid receptor (NNR), Chrna7 (gene 25302) (Q05941 whole entry, looked up): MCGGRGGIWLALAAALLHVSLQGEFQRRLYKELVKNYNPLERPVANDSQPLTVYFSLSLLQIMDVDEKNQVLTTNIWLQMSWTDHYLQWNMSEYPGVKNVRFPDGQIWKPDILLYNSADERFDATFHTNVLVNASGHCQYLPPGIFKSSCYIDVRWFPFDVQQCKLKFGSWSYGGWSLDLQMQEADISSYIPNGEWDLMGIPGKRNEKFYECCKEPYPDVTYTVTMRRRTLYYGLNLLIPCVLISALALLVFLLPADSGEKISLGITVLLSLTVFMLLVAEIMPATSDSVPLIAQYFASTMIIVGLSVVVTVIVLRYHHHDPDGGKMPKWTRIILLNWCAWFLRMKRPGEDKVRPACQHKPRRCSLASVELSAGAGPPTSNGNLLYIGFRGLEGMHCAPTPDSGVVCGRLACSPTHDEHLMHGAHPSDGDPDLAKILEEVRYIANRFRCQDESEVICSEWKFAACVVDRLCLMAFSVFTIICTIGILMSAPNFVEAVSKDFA
Sequence of rat Neurokinin-3 Receptor (NK3), Tacr3 (gene 24808) (P16177 whole entry, looked up): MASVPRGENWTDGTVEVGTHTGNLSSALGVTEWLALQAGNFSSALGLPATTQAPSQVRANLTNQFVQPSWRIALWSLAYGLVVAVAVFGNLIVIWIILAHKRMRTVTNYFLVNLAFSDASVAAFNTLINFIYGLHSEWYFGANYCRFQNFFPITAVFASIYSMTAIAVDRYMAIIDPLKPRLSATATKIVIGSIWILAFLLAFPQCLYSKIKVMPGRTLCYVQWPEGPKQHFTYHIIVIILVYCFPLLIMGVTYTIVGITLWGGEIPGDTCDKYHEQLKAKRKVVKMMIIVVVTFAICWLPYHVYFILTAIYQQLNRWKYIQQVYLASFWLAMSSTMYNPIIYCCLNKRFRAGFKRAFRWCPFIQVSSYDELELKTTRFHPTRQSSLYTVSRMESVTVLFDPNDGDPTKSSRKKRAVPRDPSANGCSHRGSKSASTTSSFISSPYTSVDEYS

As to `O=c1[nH]sc2ccccc12`, the AC50 in assay [1] was 35.9 µM (active); with Adra2b (gene 24174), 37.4 µM (active); in [3] it was 19.6 µM (active). In assay [2], the outcome was inactive.
For the compound `CN(C)C(=O)C1(N2CCCCC2)CCN(CC[C@@]2(c3ccc(Cl)c(Cl)c3)CN(C(=O)c3ccccc3)CCO2)CC1`, the concentration at half-maximal activity (AC50) is 1.71 µM (active) in assay [4]; 10.1 µM (active) in [5]; 5.65 µM (active) in assay [6]; 6.63 µM (active) in assay [7]; 15.5 µM (active) in assay [1]; 8.86 µM (active) with Adra2b (gene 24174). For the same compound, the AC50 in [8] is 10.9 µM (active); in [9], 0.00216 µM (active); in [10], 3.48 µM (active); in assay [2], 12.6 µM (active); in assay [12], 38.2 µM (active); in assay [3], 1.73 µM (active). The values for the AC50 in assay [13] and in assay [14] were 0.655 µM (active) and 0.822 µM (active), respectively. For the same compound, the call (in assay [11]; in the assay on NCBI gene 24521) was inactive.
As to `C[C@]12CC[C@@H]3c4ccc(O)cc4CC[C@H]3[C@@H]1CC[C@H]2O`, the result in [10] was inactive.
For the compound `Clc1ccccc1C(c1ccccc1)(c1ccccc1)n1ccnc1`, the compound was classed as inactive in assay [10] and in [3]. In addition, the half-maximal activity concentration (AC50) in [12] was 36.5 µM (active).
On to `CCCCCCCCCCCC[N+](C)(C)C`, for which the values for the AC50 (with Adra2b (gene 24174); in assay [8]; in assay [14]) were 37.3 µM (active), 44.9 µM (active) and 13 µM (active), respectively.
For `Cc1c2ccccc2c(C)c2c1ccc1ccccc12`, in [12], the half-maximal activity concentration (AC50) is 25 µM (active).
`Cc1oc2c(NC(=O)c3c(Cl)cccc3Cl)cccc2c1C(C)(C)O`: in assay [8], the call was inactive.
Regarding `CC[C@H](NC(=O)c1cc(F)ccc1NS(=O)(=O)c1cccc2cccnc12)c1ccccc1`, the call in assay [7], in assay [8] and in assay [14] was inactive.

What is called AC50 is the midpoint of the concentration-response curve, whichever way the signal moves.
